{"source": "PubChem BioAssay (NCATS)", "note": "Inconclusive results are not listed. Where a call stands in place of a potency, no number is given. Calls of active or inactive are those of the source. Calls come from the whole dose curve."}
{"tested_on": "not listed separately", "experiment": "Natriuretic polypeptide receptor (hNpr1) antagonism - Pilot counterscreen GloSensor control cell line (AID 1347045); note: potency is the fitted concentration of half-maximal effect", "settings": "HEK293 cGMP GloSensor cells, SNP-stimulated luminescence, 20 min; series mostly up to 38.3 µM", "how_it_was_run": "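Control counterscreen: luciferase cGMP-biosensor HEK293 cells (no Npr1) received compound for 30 min at room temperature after GloSensor substrate loading. Luminescence was measured before and 20 min after soluble guanylyl cyclase activation by 50 uM nitroprusside.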"}
{"smiles": "N[C@@H](Cc1ccc(O)c(I)c1)C(=O)O", "Potency": "inactive"}
{"smiles": "Cc1nc2c(OCc3ccccc3)cccn2c1CC#N", "Potency": "inactive"}
{"smiles": "CCCn1c(=O)c2c(ncn2C)n(CCC)c1=O", "Potency": "inactive"}
{"smiles": "COc1cccc(OC)c1OCCNCC1CSc2ccccc2O1", "note": "(stereo unspecified)", "Potency": "inactive"}
{"smiles": "O=c1ccc2c(OCCCCc3ccccc3)c3ccoc3cc2o1", "Potency": "inactive"}
{"smiles": "C[C@]12C=CC(=O)C=C1CC[C@@H]1C2=CC[C@]2(C)[C@@H](C(=O)CN3CCN(c4cc(N5CCCC5)nc(N5CCCC5)n4)CC3)CC[C@@H]12", "Potency": "inactive"}
{"smiles": "CC1CCN=C(N)S1", "note": "(stereo unspecified)", "Potency": "inactive"}
{"smiles": "N#CC(=C(\\N)Sc1ccccc1N)/C(C#N)=C(/N)Sc1ccccc1N", "Potency": "18.5 µM (active)"}
{"smiles": "CN1CCC2(CCN3CCc4c(oc5ccccc45)C3C2)N(C)C1=O", "note": "(stereo unspecified)", "Potency": "inactive"}
{"smiles": "NC[C@@H]1O[C@H](c2ccccc2)Cc2c1ccc(O)c2O", "Potency": "inactive"}
{"smiles": "Cc1nc(N=Nc2ccc(S(=O)(=O)O)cc2S(=O)(=O)O)c(COP(=O)(O)O)c(C=O)c1O", "Potency": "inactive"}
{"smiles": "CCCc1c(OCCCOc2ccc(OCC(=O)O)cc2)ccc(C(C)=O)c1O", "Potency": "inactive"}
{"smiles": "O=C(O)C1=CCNCC1", "Potency": "inactive"}
{"smiles": "NOCC(=O)O", "Potency": "inactive"}
{"smiles": "C=CCN1CCc2c(cc(O)c(O)c2Cl)C(c2ccccc2)C1", "note": "(stereo unspecified)", "Potency": "inactive"}
{"smiles": "N#C/C(=C\\c1ccc(O)c(O)c1)C(=O)NCCc1ccccc1", "Potency": "inactive"}
{"smiles": "CC[C@H](NC(=O)c1c(C)c(-c2ccccc2)nc2ccccc12)c1ccccc1", "Potency": "inactive"}
{"smiles": "Nc1ccc(-c2ccc3ccccc3n2)cc1", "Potency": "14.7 µM (active)"}
{"target": "Atrial natriuretic peptide receptor 1 (Homo sapiens) (UniProt P16066)", "sequence (P16066 whole entry, looked up)": "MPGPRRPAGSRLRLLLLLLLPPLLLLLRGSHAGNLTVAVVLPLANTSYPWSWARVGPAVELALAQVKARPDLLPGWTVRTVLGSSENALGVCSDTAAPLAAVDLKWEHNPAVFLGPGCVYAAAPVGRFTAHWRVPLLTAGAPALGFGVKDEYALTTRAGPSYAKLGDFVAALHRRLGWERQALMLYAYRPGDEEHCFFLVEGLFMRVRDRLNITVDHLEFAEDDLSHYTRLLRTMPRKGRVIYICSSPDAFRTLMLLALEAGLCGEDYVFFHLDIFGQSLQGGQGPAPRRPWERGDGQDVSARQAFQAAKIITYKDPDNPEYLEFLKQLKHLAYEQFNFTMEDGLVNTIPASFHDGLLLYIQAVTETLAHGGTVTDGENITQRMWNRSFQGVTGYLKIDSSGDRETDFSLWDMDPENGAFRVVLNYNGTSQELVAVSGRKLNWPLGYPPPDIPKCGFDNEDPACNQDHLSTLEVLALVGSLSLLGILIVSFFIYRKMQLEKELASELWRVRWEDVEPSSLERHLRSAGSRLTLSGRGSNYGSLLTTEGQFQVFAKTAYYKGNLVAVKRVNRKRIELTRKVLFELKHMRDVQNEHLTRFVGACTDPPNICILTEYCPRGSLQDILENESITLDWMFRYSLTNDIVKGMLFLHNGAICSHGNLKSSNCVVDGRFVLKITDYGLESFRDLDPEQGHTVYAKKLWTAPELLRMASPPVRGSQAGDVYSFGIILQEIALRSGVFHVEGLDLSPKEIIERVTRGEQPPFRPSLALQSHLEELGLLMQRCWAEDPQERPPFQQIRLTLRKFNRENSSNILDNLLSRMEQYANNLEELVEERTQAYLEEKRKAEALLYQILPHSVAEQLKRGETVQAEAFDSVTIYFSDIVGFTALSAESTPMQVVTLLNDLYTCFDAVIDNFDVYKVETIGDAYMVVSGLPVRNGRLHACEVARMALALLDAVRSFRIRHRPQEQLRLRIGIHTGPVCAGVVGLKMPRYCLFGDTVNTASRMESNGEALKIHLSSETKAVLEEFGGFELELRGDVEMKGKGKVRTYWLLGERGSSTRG", "experiment": "Natriuretic polypeptide receptor (hNpr1) antagonism - Pilot screen (AID 1347049);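 note: HEK293 cells with hNpr1 and GloSensor cGMP luciferase stimulated by 0.1 nM hNppA; agonist-evoked cGMP luminescence read 20 min after hNppA addition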", "settings": "hNpr1 cells, antagonist mode cGMP read-out; series mostly up to 57.5 µM", "how_it_was_run": "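Cells expressing receptor plus cGMP biosensor are seeded and incubated overnight at 37C, then loaded with GloSensor reagent (2% final) at room temperature for 2 h. Library compounds go on for 30 min. A pre-read precedes agonist (hNppA, 0.1 nM final) and a 20-min readout.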"}
{"smiles": "O=c1[nH]c2cc(Cl)ccc2c(O)c1-c1ccc(Oc2ccccc2)cc1", "Potency": "inactive"}
{"smiles": "COc1ccccc1N1CCN(CCN(C(=O)c2ccc(F)cc2)c2ccccn2)CC1", "Potency": "inactive"}
{"smiles": "N[C@H]1CONC1=O", "Potency": "inactive"}
{"smiles": "N#Cc1cc2nc(O)c(O)nc2cc1[N+](=O)[O-]", "Potency": "inactive"}
{"smiles": "Nc1ncnc2c1nc(Sc1ccc(Cl)cc1)n2[C@H]1OC2COP(=O)(O)O[C@@H]2C1O", "note": "(stereo partly specified)", "Potency": "inactive"}
{"smiles": "NCC(O)c1ccc(O)c(O)c1", "note": "(stereo unspecified)", "Potency": "inactive"}
{"smiles": "NC1CONC1=O", "note": "(stereo unspecified)", "Potency": "inactive"}
{"smiles": "NC1C=CC=C(C(=O)O)C1", "note": "(stereo unspecified)", "Potency": "inactive"}
{"smiles": "COc1ccc(CCN(C)CCc2ccc(OC)c(OC)c2)cc1OC", "Potency": "inactive"}
{"smiles": "CC(=O)/C(C)=N/O", "Potency": "inactive"}
{"smiles": "NC(N)=N[C@@H](CCC(=O)O)C(=O)O", "Potency": "inactive"}
{"smiles": "CCCCS(=N)(=O)CC[C@H](N)C(=O)O", "note": "(stereo partly specified)", "Potency": "inactive"}
{"smiles": "N[C@@H](Cc1ccc(O)c(I)c1)C(=O)O", "Potency": "inactive"}
{"smiles": "CCCn1c(=O)c2c(ncn2C)n(CCC)c1=O", "Potency": "inactive"}
{"smiles": "O=c1ccc2c(OCCCCc3ccccc3)c3ccoc3cc2o1", "Potency": "inactive"}
{"smiles": "C[C@]12C=CC(=O)C=C1CC[C@@H]1C2=CC[C@]2(C)[C@@H](C(=O)CN3CCN(c4cc(N5CCCC5)nc(N5CCCC5)n4)CC3)CC[C@@H]12", "Potency": "inactive"}
{"smiles": "CN1CCC2(CCN3CCc4c(oc5ccccc45)C3C2)N(C)C1=O", "note": "(stereo unspecified)", "Potency": "inactive"}
{"smiles": "Cc1nc(N=Nc2ccc(S(=O)(=O)O)cc2S(=O)(=O)O)c(COP(=O)(O)O)c(C=O)c1O", "Potency": "inactive"}
{"smiles": "CCCc1c(OCCCOc2ccc(OCC(=O)O)cc2)ccc(C(C)=O)c1O", "Potency": "inactive"}
{"smiles": "C=CCN1CCc2c(cc(O)c(O)c2Cl)C(c2ccccc2)C1", "note": "(stereo unspecified)", "Potency": "inactive"}
{"target": "Atrial natriuretic peptide receptor 2 (Homo sapiens) (UniProt P20594)", "sequence (P20594 whole entry, looked up)": "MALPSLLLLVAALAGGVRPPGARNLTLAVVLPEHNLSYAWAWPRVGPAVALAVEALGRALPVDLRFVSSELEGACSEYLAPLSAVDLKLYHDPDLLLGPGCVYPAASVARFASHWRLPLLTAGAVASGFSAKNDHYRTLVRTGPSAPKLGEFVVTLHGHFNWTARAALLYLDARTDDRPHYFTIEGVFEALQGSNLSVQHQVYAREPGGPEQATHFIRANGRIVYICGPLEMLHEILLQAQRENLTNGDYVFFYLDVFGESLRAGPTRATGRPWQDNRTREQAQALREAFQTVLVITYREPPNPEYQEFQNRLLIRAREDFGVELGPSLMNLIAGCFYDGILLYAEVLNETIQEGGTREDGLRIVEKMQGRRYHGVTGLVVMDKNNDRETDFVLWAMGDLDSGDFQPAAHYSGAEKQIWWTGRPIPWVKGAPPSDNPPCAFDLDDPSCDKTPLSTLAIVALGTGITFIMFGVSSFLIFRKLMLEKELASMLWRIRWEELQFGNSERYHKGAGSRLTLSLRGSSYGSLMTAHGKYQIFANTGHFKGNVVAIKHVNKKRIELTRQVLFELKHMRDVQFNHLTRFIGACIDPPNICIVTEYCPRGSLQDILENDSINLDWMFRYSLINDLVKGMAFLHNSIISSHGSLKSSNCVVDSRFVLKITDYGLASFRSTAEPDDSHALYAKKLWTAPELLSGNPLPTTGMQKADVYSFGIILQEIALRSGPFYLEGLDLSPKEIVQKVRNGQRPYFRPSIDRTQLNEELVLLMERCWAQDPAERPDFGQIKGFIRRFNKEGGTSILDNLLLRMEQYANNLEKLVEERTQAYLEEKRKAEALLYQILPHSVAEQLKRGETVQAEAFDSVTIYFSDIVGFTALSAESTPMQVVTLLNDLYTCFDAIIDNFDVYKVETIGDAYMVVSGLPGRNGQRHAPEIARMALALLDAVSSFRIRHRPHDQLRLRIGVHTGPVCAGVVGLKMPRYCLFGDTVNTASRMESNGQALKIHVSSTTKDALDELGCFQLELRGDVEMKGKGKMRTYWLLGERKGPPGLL", "experiment": "Natriuretic polypeptide receptor (hNpr2) antagonism - Pilot subtype selectivity assay (AID 1347050); note: potency is the fitted concentration of half-maximal effect", "settings": "NPR2-expressing cells, cGMP antagonist-mode read-out; series mostly up to 38.3 µM", "how_it_was_run": "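Read-out: GloSensor luminescence (CCD imager), baseline vs post-stimulation. HEK293 cells expressing hNpr2; compounds pre-incubated 30-50 min at ambient temperature; hNppC 1 nM final, 20 min.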"}
{"smiles": "CCCCCCCCCCCCCCCCCCOC[C@H](COP(=O)([O-])OCC[N+](C)(C)C)OC", "Potency": "8.26 µM (active)"}
{"smiles": "O=c1[nH]c2cc(Cl)ccc2c(O)c1-c1ccc(Oc2ccccc2)cc1", "Potency": "inactive"}
{"smiles": "COc1ccccc1N1CCN(CCN(C(=O)c2ccc(F)cc2)c2ccccn2)CC1", "Potency": "inactive"}
{"smiles": "CCCC(=O)NCCc1c2n(c3ccc(OC)cc13)CCCc1ccccc1-2", "Potency": "inactive"}
{"smiles": "CC[C@@H]1Cc2cc(O)ccc2C2=C1c1ccc(O)cc1C[C@H]2CC", "Potency": "inactive"}
{"smiles": "N[C@H]1CONC1=O", "Potency": "inactive"}
{"smiles": "C=C1C(=O)O[C@@H]2[C@H]3O[C@]3(C)CCC=C(C)CC[C@@H]12", "Potency": "11.7 µM (active)"}
{"smiles": "N#Cc1cc2nc(O)c(O)nc2cc1[N+](=O)[O-]", "Potency": "inactive"}
{"smiles": "CCCOC(=O)c1c(-c2ccccc2)nc(CC)c(C(=O)SCC)c1CCC", "Potency": "inactive"}
{"smiles": "Nc1ncnc2c1nc(Sc1ccc(Cl)cc1)n2[C@H]1OC2COP(=O)(O)O[C@@H]2C1O", "note": "(stereo partly specified)", "Potency": "inactive"}
{"smiles": "NCC(O)c1ccc(O)c(O)c1", "note": "(stereo unspecified)", "Potency": "inactive"}
{"smiles": "NC1CONC1=O", "note": "(stereo unspecified)", "Potency": "inactive"}
{"smiles": "Oc1ccc(/C=C/c2ccc(/C=C/c3ccc(O)cc3)c(Br)c2)cc1", "Potency": "inactive"}
{"smiles": "COc1ccc(C(=O)NCc2cccnc2)cc1C(=O)NCc1cccnc1", "Potency": "inactive"}
{"smiles": "NC1C=CC=C(C(=O)O)C1", "note": "(stereo unspecified)", "Potency": "inactive"}
{"smiles": "COc1ccc(CCN(C)CCc2ccc(OC)c(OC)c2)cc1OC", "Potency": "inactive"}
{"smiles": "CC(=O)/C(C)=N/O", "Potency": "inactive"}
{"smiles": "COc1ccc(CCn2nnnc2C2(c3ccc(C)cc3)CC2)cc1", "Potency": "inactive"}
{"smiles": "NC(N)=N[C@@H](CCC(=O)O)C(=O)O", "Potency": "inactive"}
{"smiles": "CCCCS(=N)(=O)CC[C@H](N)C(=O)O", "note": "(stereo partly specified)", "Potency": "inactive"}
{"smiles": "N[C@@H](Cc1ccc(O)c(I)c1)C(=O)O", "Potency": "inactive"}
{"smiles": "Cc1nc2c(OCc3ccccc3)cccn2c1CC#N", "Potency": "inactive"}
{"smiles": "CCCn1c(=O)c2c(ncn2C)n(CCC)c1=O", "Potency": "inactive"}
{"smiles": "COc1cccc(OC)c1OCCNCC1CSc2ccccc2O1", "note": "(stereo unspecified)", "Potency": "inactive"}
{"smiles": "O=c1ccc2c(OCCCCc3ccccc3)c3ccoc3cc2o1", "Potency": "inactive"}
{"smiles": "C[C@]12C=CC(=O)C=C1CC[C@@H]1C2=CC[C@]2(C)[C@@H](C(=O)CN3CCN(c4cc(N5CCCC5)nc(N5CCCC5)n4)CC3)CC[C@@H]12", "Potency": "inactive"}
{"smiles": "CC1CCN=C(N)S1", "note": "(stereo unspecified)", "Potency": "inactive"}
{"smiles": "N#CC(=C(\\N)Sc1ccccc1N)/C(C#N)=C(/N)Sc1ccccc1N", "Potency": "inactive"}
{"smiles": "CN1CCC2(CCN3CCc4c(oc5ccccc45)C3C2)N(C)C1=O", "note": "(stereo unspecified)", "Potency": "inactive"}
{"smiles": "NC[C@@H]1O[C@H](c2ccccc2)Cc2c1ccc(O)c2O", "Potency": "inactive"}
{"smiles": "Cc1nc(N=Nc2ccc(S(=O)(=O)O)cc2S(=O)(=O)O)c(COP(=O)(O)O)c(C=O)c1O", "Potency": "inactive"}
{"smiles": "CCCc1c(OCCCOc2ccc(OCC(=O)O)cc2)ccc(C(C)=O)c1O", "Potency": "inactive"}
{"smiles": "O=C(O)C1=CCNCC1", "Potency": "inactive"}
{"smiles": "NOCC(=O)O", "Potency": "inactive"}
{"smiles": "C=CCN1CCc2c(cc(O)c(O)c2Cl)C(c2ccccc2)C1", "note": "(stereo unspecified)", "Potency": "inactive"}
{"smiles": "N#C/C(=C\\c1ccc(O)c(O)c1)C(=O)NCCc1ccccc1", "Potency": "inactive"}
{"smiles": "CC[C@H](NC(=O)c1c(C)c(-c2ccccc2)nc2ccccc12)c1ccccc1", "Potency": "inactive"}
{"smiles": "Nc1ccc(-c2ccc3ccccc3n2)cc1", "Potency": "16.5 µM (active)"}
